Structures are written as SMILES. Hit rate of the full screen: of about 48,000 compounds, about 13,000 (27%) showed an effect of 50% or more. The list shows a part of the results.

This assay concerns Wolbachia pipientis. The experiment in a line: Anti-Wolbachia Cell-Based Screen. Type of assay: functional. Set-up: scale not given: in the data most compounds retested in dose-response had high values. The conditions noted are these: 5 µM.
Regarding `O=C(O)CCc1cc2n(n1)CCCN(C(=O)c1ccc3cc[nH]c3c1)C2`, the “Percent Effect” value is given as -27.67%.
Take `COc1cc2nc3n(c(=O)c2cc1OC)CCN(C(C)=O)CC3`: the “Percent Effect” value was -0.7868%.
`CCOc1cccc(CNc2cnn(CC(C)C)c2CC)c1`: the “Percent Effect” value was found to be -19.91%.
Turning to `CCc1nccn1-c1cncc(C2CCCN2CC(=O)N2CCCC2)n1` (centres undefined), the “Percent Effect” value is on record as 115.3%.
As to `CC(C)NC(=O)N1CCN(CC2CC2)CC2(CC(=O)N(C)C2)C1.O=C(O)C(F)(F)F` (centres undefined), the “Percent Effect” value is 10.52%.
Turning to `C[C@@H]1CN(CC(C)(C)N2CCCCC2)C[C@@]1(O)C1CC1`, the “Percent Effect” value is recorded as 17.38%.
`N#CCCN(Cc1ccccn1)C(=O)Nc1cccc(F)c1`: the “Percent Effect” value is given as 3.903%.
For the compound `Cc1cc(C)n(CC(=O)N2CCCCC2CCN2CCCC2=O)c(=O)n1` (centres undefined), the “Percent Effect” value is reported as 117.3%.
On to `O=S(=O)(C1CC1)N1CCC2(CC1)CC(Oc1ccccn1)CO2` (centres undefined), for which the “Percent Effect” value is -5.73%.
Take `FC(F)(F)c1ccc(CNC[C@H]2COCc3nc4cccnc4n32)cc1`: the “Percent Effect” value was -6.835%.
In the case of `CNC(=O)C(C)NC(=O)c1cc(COc2ccc(OC)cc2Cl)[nH]n1` (centres undefined), the “Percent Effect” value is listed as -6.822%.
The same measure for `Cc1nc(CN2C(=O)C[C@H]3[C@H]2CCN3C2CCOCC2)cs1.O=C(O)C(F)(F)F`: -10.54%; for `COc1ccc(OC2CCN(Cc3ccn(C)c(=O)c3)CC2)cc1`: 90.95%; for `Cc1nc2n(n1)CC(NCC(=O)NCCCOC(C)C)CC2` (centres undefined): -9.274%.
Regarding `CCN(CC)[C@@H]1CN(C(=O)c2ccc(C#N)cc2)[C@@H]2CCCO[C@H]12.O=C(O)C(F)(F)F`, the “Percent Effect” value is on record as -2.681%.
The same measure for `Cc1nc[nH]c1-c1nccn1CCN(C)S(C)(=O)=O`: -5.143%.
`O=C(N1CCOCC1)[C@@]12CCO[C@@H]1CCN(CC1CCCCC1)C2.O=C(O)C(F)(F)F`: the “Percent Effect” value turned out to be 16.73%.
As to `CCOC(=O)N1[C@@H](c2ccco2)[C@@H](CO)C[C@]12CCCCNC2=O`, the “Percent Effect” value is recorded as 109.7%.
For the compound `Cc1cnc(CNC(=O)[C@@]23CCO[C@@H]2CCN(c2ncccn2)C3)cn1`, the “Percent Effect” value came to 105.8%.
As to `CCc1nc(C2CCCN2c2ncc(C(F)(F)F)cc2Cl)no1` (centres undefined), the “Percent Effect” value is 16.09%.
For `O=C1N(Cc2cccc(F)c2F)CCCC1(O)CN1CCCOCC1` (centres undefined), the “Percent Effect” value is -6.352%.
In the case of `CN(CC1(CO)CCCC1)C(=O)c1cc(COc2ccccc2F)[nH]n1`, the “Percent Effect” value is 101.7%.
In the case of `CC(C)n1[nH]c(=O)c2c1NC(=O)CSC2C1CCCCC1` (centres undefined), the “Percent Effect” value is given as -15.8%.
For `COc1ccccc1OCC(=O)NS(=O)(=O)c1ccc(Cl)s1`, the “Percent Effect” value came out at 123.5%.
The result for `CC[C@H]1CN(C(=O)C2CC2)CC[C@H]1CC(=O)NCCN1CCOCC1` reads 0.8633%; that for `Cn1nc(C2CCCNC2)c2c(C(=O)NC3CC3)cc(C3CC3)nc21` (centres undefined), 121.4%.
Turning to `Cc1ccc(C)c(OCc2cc(C(=O)N(C)CC(O)CO)no2)c1` (centres undefined), the “Percent Effect” value was -202.7%.
As for `CCc1ncc2c(n1)CN(c1nccc(C3CCCC3)n1)C2`, the “Percent Effect” value was 14.73%.
The same measure for `OCCCN1CCCC1c1nc(Cc2ccc(F)cc2)no1` (centres undefined): -4.354%; for `CCC(=O)N1CSCC1C(=O)Nc1ccccc1-c1cccs1` (centres undefined): -5.499%; for `CCN1CCN(C(=O)c2ccn(C)c(=O)c2)CC1`: 15.1%.
As for `CC(C)CCC1=NC2(CCN(C(=O)N3CCN(C)CC3)CC2)C(=O)N1`, the “Percent Effect” value is on record as 15.84%.
As for `CN(C)Cc1nc2c(o1)CN(C(=O)c1ccncc1F)C2`, the “Percent Effect” value is -6.758%.
With `O=C(Nc1cnn(CC(=O)N2CCCCO2)c1)c1ccccn1`, the “Percent Effect” value turned out to be -7.331%.
For `CN(C)C(=O)N1CCN(C(=O)c2cccc(Cl)c2)CC2(CNC(=O)C2)C1` (centres undefined), the “Percent Effect” value stood at -8.821%.
`CC(C)C(=O)N1CC2(CCN(CC(C)(C)C)CC2)C1.O=C(O)C(F)(F)F`: the “Percent Effect” value worked out at -18.04%.
The result for `CCC1=N[C@@]2(CC[C@@H]3CN(S(=O)(=O)CC)C[C@@H]32)C(=O)N1CC` reads 5.096%; that for `COC1COC2(CCN(CC3CC3)CC2)C1.O=C(O)C(F)(F)F` (centres undefined), 95.93%.
As to `Cc1ccc(S(=O)(=O)NCCNc2cc(-n3cccc3)ncn2)c(C)c1`, the “Percent Effect” value amounted to 19.5%.
The same measure for `COCCn1ccc(NCc2scnc2C)n1`: 1.852%.
As to `CCS(=O)(=O)N1CCOC2(CCCN(c3cccc(C#N)c3)C2)C1` (centres undefined), the “Percent Effect” value is -4.449%.
Consider `CCNc1nc(C)c(C(=O)N2CCN(c3ncccc3C)CC2)s1`, for which the “Percent Effect” value is given as -16.27%.
As for `CCN1CCC2(CN(C(C)=O)CC23CCN(C(=O)N(C)C)CC3)C1=O` (centres undefined), the “Percent Effect” value was determined as -7.709%.
In the case of `CCC[C@H]1CN(c2nc(CO)cs2)C[C@@H]1NC(=O)C1(COC)CC1`, the “Percent Effect” value was 96.14%.
As for `CCOCC1CN(S(=O)(=O)C2CC2)Cc2nn(C)cc21` (centres undefined), the “Percent Effect” value was -10.65%.
For the compound `COc1ccc(C2C3=C(COC3=O)Nc3[nH]nc(C)c32)cc1OC` (centres undefined), the “Percent Effect” value is given as 3.297%.
The same measure for `CN1CCOC(CN(C(=O)CCc2cnn(C)c2)c2nccs2)C1` (centres undefined): 107%; for `CCc1nsc(N2CCN(CC(=O)Nc3c(C)n[nH]c3C)CC2)n1`: -25.55%.
In the case of `Cc1ccc(C(=O)N2CCCC(Cn3cc(C(C)(C)N)nn3)C2)s1` (centres undefined), the “Percent Effect” value was -58.84%.
As to `Cc1cnn(C(C)C2CC2)c1NC(=O)c1cnccn1` (centres undefined), the “Percent Effect” value came to 2.38%.
Regarding `Cn1ccnc1-c1ccc(NCCC2COc3ccccc3O2)nn1` (centres undefined), the “Percent Effect” value is recorded as 7.675%.
For the compound `c1cnnc(N2CCCC(NCc3ccc(-n4cncn4)cc3)C2)c1` (centres undefined), the “Percent Effect” value is given as -12.46%.
Consider `CCC(CN1CCCCC1)NC(=O)C1(c2ccc(F)cc2)CC1.O=C(O)CC(O)(CC(=O)O)C(=O)O` (centres undefined), for which the “Percent Effect” value worked out at 147.4%.
For `Cc1nc(C)n(C2CCCN(C(=O)c3ccc(NC4CC4)nc3)C2)n1` (centres undefined), the “Percent Effect” value is given as 0.453%.

The values above are taken from ChEMBL document CHEMBL3988442, “University of Dundee, Small-Polar-MMV Screening Library” (2021).
